Screening results deposited in PubChem BioAssay by National Center for Advancing Translational Sciences (NCATS).
Rows were chosen to be rich in hits. Some 5.4% of all compounds tested hit in one or more screens of this group.
Vaccinia mCherry = vaccinia inhibition (mCherry reporter). Vaccinia virus mCherry reporter infection, fluorescence. Potency, µM (titrated, usually from 36.5 µM), usual class: inhibitors. hit rate 0.63% among 310,000; calls by dose curve; tested in A549 cells; note: nearly all actives have a fitted effect of over 35% in size
FMDV antiviral = antivirals against foot and mouth disease virus; FMDV antiviral cell-based qHTS; Potency, µM (titrated, usually from 57.9 µM), most hits filed as inhibitors; hit rate 1.2% among 410,000; AID 1159524; calls by dose curve; tested in HEK293T cells; note: read-out not given here; nearly all actives have a fitted effect of over 45% in size
Vaccinia Venus = inhibitors of vaccinia virus (Venus reporter); hit rate 0.46% among 330,000; Vaccinia virus Venus reporter expression, fluorescence; Potency, µM (highest dose often 36.5 µM), hits mostly inhibitors; calls by dose curve; tested in A549 cells; note: nearly all actives have a fitted effect of over 30% in size
Sm TGR block = blocks Schistosoma mansoni thioredoxin glutathione reductase. purified TGR, DTNB reduction, TNB absorbance 405 nm. Potency, µM (top dose mostly 114 µM), most hits filed as inhibitors. Q962Y6. hit rate 3% among 360,000; active = well fitted inhibition curve with a large enough effect; inconclusive = small, poorly fitted or top-dose-only effect; inactive = no such curve, though single readings can be large or run the other way; note: nearly all actives have a fitted effect of over 60% in size
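First, TGR (20 nM dispensed) and NADPH were mixed with compound. Second, a 15 min room-temperature incubation followed. Third, further NADPH and then DTNB were added to start the reaction. Finally, TNB absorbance was monitored kinetically.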
Lassa entry inh = blocks Lassa virus binding to or entry into cells | Lassa virus pseudotype entry inhibition, cell reporter | Potency, µM (highest dose often 37.9 µM), usual class: inhibitors | hit rate 1.2% among 300,000 | AID 540256; calls by dose curve; tested in HEK293 cells; note: nearly all actives have a fitted effect of over 50% in size
MARV entry inh = blocks Marburg virus binding to or entry into cells | Marburg virus pseudotyped entry inhibition, cell reporter | Potency, µM (top dose mostly 37.8 µM), most hits filed as inhibitors | hit rate 1.8% among 300,000 | AID 540276; calls by dose curve; tested in HEK293 cells
Hits are given with their value; - = inactive; ? = inconclusive; . = not tested or not shown; [ ] = remark or other dose.

SMILES	Vaccinia mCherry	FMDV antiviral	Vaccinia Venus	Sm TGR block	Lassa entry inh	MARV entry inh
COc1ccc(C(C(=O)Nc2ccc(C(C)C)cc2)N(C)C(=O)Cc2cccs2)cc1 (configuration not stated)	-	-	-	-	?	-
c1ccc(Cn2ncc3c(N4CCN(c5ccccc5)CC4)ncnc32)cc1	-	22µM	-	.	.	.
Cc1ccc2cc(C#N)c(N3CCN(C(=O)c4cccs4)CC3)nc2c1	-	31.6µM	-	-	?	?
Cc1ccc2nc(SCC(=O)N3CCN(C(=O)c4ccco4)CC3)[nH]c2c1	-	-	-	-	-	-
COc1cccc(-c2nn3c(=O)cc(CN4CCN(C(=O)COc5ccccc5C)CC4)nc3s2)c1	?	3.5µM	-	-	-	.
Cc1cc(C)c(S(=O)(=O)/N=C2\C=C(Nc3ccc(C(=O)O)cc3)C(=O)c3ccccc32)c(C)c1	?	?	?	?	?	5.6µM
COc1cc(=O)n2c(c1C(=O)NCc1nonc1C)CCN(C(=O)c1cccc(C)c1C)CC2	-	-	-	.	.	.
Cc1cc(-c2ccnc(-n3ncc(C(=O)NCC4COCCO4)c3C3CC3)n2)c(C)s1 (configuration not stated)	-	-	-	.	.	.
Cc1nn(Cc2noc(C(=O)NC(C)c3ccccc3)n2)c(C)c1Br (configuration not stated)	-	-	-	-	-	?
COc1ccccc1NC(=O)c1c(Nc2ccccc2C)sc(C(=O)Nc2cccc(Cl)c2)c1N	-	7.94µM	?	-	?	?
Cc1ccc2occ(CC(=O)Nc3ccc(S(=O)(=O)N4CCC(C)CC4)cc3)c2c1	-	-	?	-	-	-
COc1cccc(C(=O)C2CCCN(Cc3ccc(OC)c(Cn4cncn4)c3)C2)c1 (configuration not stated)	?	-	-	-	-	?
O=C1/C(=C\c2ccccc2)CN(C(=O)CCN2CCCCC2)C/C1=C/c1ccccc1	12.6µM	7.94µM	11.2µM	.	?	1µM
CC(=O)Oc1ccc(-c2ccc(C(=O)NCCc3ccc(S(N)(=O)=O)cc3)cc2)cc1	-	-	-	-	-	?
COc1cc(N=c2c([N+](=O)[O-])nn(-c3ccc4c(c3)OCCO4)n2O)cc(OC)c1	?	-	?	?	?	?
COc1ccc(Cl)cc1NC(=O)c1cnc2n(c1=O)CCS2	2.2µM	-	?	-	.	.
CCN(CC)CCCNc1cc(C)nc2cc(-c3cccs3)nn12	-	-	-	-	-	17.8µM
COc1ccc(COC(=O)NN=C2C[C@@H](O)[C@@H](O)[C@@H]3[C@H]4C(=O)N(c5ccc(F)cc5F)C(=O)[C@@H]4CC[C@H]23)cc1	.	.	.	.	2.8µM	?
O=C(O)c1cccc(Cn2c(Cl)c(/C=N/NC(=O)c3ccc(O)cc3)sc2=O)c1	-	-	-	32µM	-	-
CCc1c(C)nc(SCc2nc(-c3ccccc3C)no2)[nH]c1=O	-	-	-	-	-	.
CC1=C(N2CC2)C(=O)C(CO)=C(N2CC2)C1=O	0.35µM	-	0.35µM	.	0.11µM	?
COc1ccc(C(=O)C(CCC(CNC(C)(C)C)C(=O)c2ccc(OC)cc2)CNC(C)(C)C)cc1 (configuration not stated)	13µM	?	11µM	?	4µM	2.1µM
Cc1cc(NCC2CCCCC2)nc2ccccc12	?	-	-	-	.	1µM
COc1ccc(-c2n[nH]c3c2C(c2ccc(O)cc2)N(c2ccc(Br)cc2)C3=O)cc1 (configuration not stated)	-[7.34 µM]	32µM	-[7.34 µM]	-	-	-
Clc1ccc(Cn2ncc3c(N4CCOCC4)ncnc32)cc1	.	?	-	-	-	-
SMILES	Vaccinia mCherry	FMDV antiviral	Vaccinia Venus	Sm TGR block	Lassa entry inh	MARV entry inh
Cn1cccc1Cc1nnc(SCC(=O)N2CCCCCC2)n1-c1ccc(F)cc1	-	-	-	?	.	.
COc1ccc(Nc2cc(C(=O)NCCCN(C)C3CCCCC3)c3ccccc3n2)c(OC)c1	-	-	-	-	?	?
COc1ccccc1C(=O)Nc1ncc2c(n1)CC(c1ccco1)CC2=O (configuration not stated)	-	.	-	20µM	-	-
Clc1ccc2ncnc(NCc3ccc4c(c3)OCO4)c2c1	-	?	-	.	.	.
Cc1ccc(-c2csc3ncnc(OCC(=O)NC(=O)NCc4ccco4)c23)cc1	-	?	-	?	?	20.6µM
CC1(C)CC(=O)C2=C(C1)OC(N)=C(C#N)C2c1ccccc1 (configuration not stated)	.	-	.	-	-	-
Cn1c(=O)n(C)c2cc(CNCc3ccc(C(=O)O)cc3)ccc21	-	-	-	-	-	.
Cc1c(O)ccc(C(=O)CN2CCN(c3ccccc3)CC2)c1O	.	-	.	22µM	.	.
Cc1ccc(C(=O)NC2CC3CCCC(C2)N3Cc2ccccc2)cc1 (configuration not stated)	-	-	-	-	-	-
CC(NC(=O)c1sc2ncccc2c1-n1cccc1)c1ccccc1 (configuration not stated)	-	-	-	-	-	.
COc1ccc(CC(=O)Nc2ccc3c(c2)CCC3)cc1OC	.	?	?	-	11.2µM	?
O=C(O)c1ccccc1N/N=C/C1=C(N2CCOCC2)C(=C\c2ccccc2)/CC1	?	-	-	16µM	-	-
CCOc1cccc(NC(=O)C2CC(=O)N(C)C(=Nc3ccc(F)cc3)S2)c1 (configuration not stated)	-	-	-	-	-	.
COC(=O)c1cc(=O)n(Cc2cccs2)c(=Nc2ccc(F)cc2)s1	-	?	?	-	.	.
COc1cc2c(NC3CCN(C)CC3)nc(N3CCCN(C)CC3)nc2cc1OCCCCCC(N)=O	-	.	-	.	.	.
CC(=O)c1ccc(N2CCN(C(=O)NCc3noc4ccc(C)cc34)CC2)cc1	-	-	-	-	-	.
C=CCC[C@H](Cc1ccc(F)cc1)C(=O)OC[C@H](Cc1c[nH]c2ccccc12)NC(=O)[C@@H](CC=C)CC(=O)N[C@@H](CO)Cc1ccccc1	-	-	10µM	.	.	.
Cc1ccc(C)c(CN2CCC3(CCC(CNC(=O)c4ccnn4C)O3)CC2)c1 (configuration not stated)	-	-	-	.	.	.
CCOc1ccc(C2=C(C=C(C#N)C#N)C(c3ccccc3)c3ccccc3O2)cc1 (configuration not stated)	-	-	-	-	-	-
COc1ccc(NC(=S)NC(=O)/C=C/c2ccco2)cc1	-	-	-	10µM	-	-
COc1ccccc1NC(=O)Cn1cc(C(=O)c2ccncc2)c(=O)c2cc(C)ccc21	-[7.34 µM]	-	-[7.34 µM]	-	-	.
Cn1nc(-c2ccc(F)cc2)nc2c(=O)n(C)c(=O)nc1-2	0.63µM	.	2.8µM	.	.	.
Cc1cc(C)c(/C=C/c2onc(C)c2S(=O)(=O)N2CCC(C(=O)N3CCN(c4ccccc4)CC3)CC2)c(C)c1	-[7.34 µM]	-	-[7.34 µM]	-	?	.
O=C(N/N=C/c1ccc([N+](=O)[O-])o1)C1CCCC1	?	-	?	?	?	?
CCc1cc2c(=O)n(Cc3ccco3)c(SCC(=O)NCC3CCCO3)nc2s1 (configuration not stated)	-	25µM	-	-	?	?
